Bioassay records as filed in PubChem.
HIF-2a block = HIF-2a reporter inhibitors, primary screen, luminescence, 786-0 RCC cells; inhibition, % at 18.8 µM; 786-0 RCC cells HIF-2a reporter, luciferase luminescence, overnight; 0.72% of 360,000 active;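 active means inhibition of the luminescence signal of 40% or more relative to plate controls, in a single-dose primary screen at 18.75 µM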
TWEAK-Fn14 inh = inhibitors of TWEAK-Fn14 signaling, primary screen, luciferase reporter cells, uHTS | TWEAK-stimulated Fn14 reporter cells, luciferase luminescence, 8 h | inhibition, % at 10 µM | 2% of 360,000 active; in the data active means inhibition above about 50%
KKLEB cytotox = cytotoxicity in KKLEB CF airway cells, primary screen, cytotoxicity control for CF NF-kB inhibitor project, cell-based, uHTS, fluorescence assay plates | KKLEB CF airway cells viability, ATPlite luminescence, overnight; stronger effect = lower value; cells stimulated with P. aeruginosa culture filtrate | activity change (cytotoxicity), % at 5 µM | 0.36% of 360,000 active | AID 602141, 2011;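 active means corrected activity change at or below -50% at 5 µM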
CF NFkB block = inhibitors of PAF-induced NF-kB signaling, primary screen, cell-based, GFP fluorescence, uHTS; KKLEB NF-kB-GFP reporter, GFP fluorescence overnight; AID 588850, 2011; 0.86% of 360,000 active; inhibition, % at 5 µM;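 active means at least 50% inhibition at 5 µM, scaled per plate between neutral and stimulator controls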;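 further: PAF is a Pseudomonas aeruginosa culture filtrate used as stimulus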
Peg3 prom inh = Peg3 promoter-driven luciferase inhibitors, primary screen, cell-based, HeLa, luciferase luminescence. HeLa PEG-Prom luciferase reporter, overnight. inhibition, % at 20 µM. 1.7% of 360,000 active;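 active means inhibition of at least 50% at 20 µM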
TROY NFkB inh = inhibitors of TROY-driven NF-kB signaling, primary screen, Q293 LMP1-TROYcd cells, NF-kB luciferase, uHTS; inhibition, % at 10 µM; 0.98% of 360,000 active; Q293 LMP1-TROYcd NF-kB luciferase reporter, 4 h;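 active means compounds whose plate-normalised and pattern-corrected inhibition of the luciferase reporter signal at the single screening dose is 50% or more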
Mdm2-MdmX confirm = retested Mdm2-MdmX interaction blockers, confirmation, cell-based, luminescence, single concentration, set 2; shares compounds with HIF-2a block; SaOS-2 split-luciferase Mdm2/MdmX complementation; inhibition, % at 8 µM; 99% of 740 active;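 active means mean inhibition of the luminescence signal across two replicates at or above 26 percent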
HIF-2a inh conf = HIF-2a reporter inhibitor retest, confirmation, luminescence, 786-0 RCC cells. shares compounds with HIF-2a block. HIF-2a luciferase reporter luminescence, overnight. inhibition, % at 18.8 µM. 56% of 1,800 active. AID 651580, 2012;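 active means mean inhibition across four replicates of at least 40 percent at the single tested concentration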
HIF-1a cs = HIF-1a luciferase reporter signal reduction – MiaPaCa-2 cells, single concentration, counter-screen for HIF-2a inhibitor project, confirmation. shares compounds with HIF-2a block. MiaPaCa-2 HIF-1a luciferase reporter, desferoxamine, overnight. inhibition, % at 18.8 µM. 72% of 1,800 active. AID 651589, 2012;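 active means mean inhibition of the reporter signal across four replicates at the single tested dose of 50% or more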
Hits are given with their value; . = inactive; / = no result shown; ! = a repeat was not active. In the library only some 3.9% were active in any assay of this set; here they are far more common.

SMILES	HIF-2a block	TWEAK-Fn14 inh	KKLEB cytotox	CF NFkB block	Peg3 prom inh	TROY NFkB inh	HIF-2a inh conf	HIF-1a cs	others
COc1ccc(N2CCN(CCNC(=O)c3ccc4c(c3)[nH]c(=S)n3c5ccccc5nc43)CC2)cc1	.	.	.	.	84	.	/	/	Mdm2-MdmX confirm=99
COc1cc(C(C(=O)NC2CCCC2)N(Cc2ccco2)C(=O)c2snc(C(N)=O)c2N)cc(OC)c1OC (stereo unspecified)	.	.	.	.	.	.	/	/
CC(C)CCC(O)(c1ccccc1)C(CN1CCOCC1)c1ccccc1 (stereo unspecified)	.	.	.	.	.	.	/	/
COc1cc(OC)c2c(-c3cccc(-c4ccc(NC(C)=O)cc4)c3)cc(=O)oc2c1	.	.	.	.	.	.	/	/
OCCCNc1cc(-c2ccnc(Nc3cccc(Cl)c3)n2)ccn1	.	96.8	.	86.5	103.4	58.8	/	/	Mdm2-MdmX confirm=103.0
CCc1ccc(-c2nc(CS(=O)CC(=O)NCc3ccco3)c(C)o2)cc1 (stereo unspecified)	70	76	.	.	.	.	.	69
COc1ccccc1C=CC(=O)C=Cc1ccccc1OC	70	80	.	.	99	.	55	100
O=C(COC(=O)c1ccccc1)Nc1ncc([N+](=O)[O-])s1	.	.	.	.	.	.	/	/
COc1ccc(-c2cc(N)n(S(=O)(=O)c3c(F)c(F)c(F)c(F)c3F)n2)cc1OC	86.3	50.8	.	.	109.7	.	99.5	104.0
Cc1ccccc1OCc1n(CC(=O)OC2CC(C)CCC2C(C)C)c2ccccc2[n+]1C (stereo unspecified)	94.3!	83.2!	-82.7	83.2	102.0	64.5	.	107.5	Mdm2-MdmX confirm=102.0
COc1ccccc1Oc1cc(C#N)c(C#N)cc1-n1nnc2ccccc21	46	.	.	.	.	.	.	54
O=C(N/N=C/c1cnc2ccccc2n1)c1cccc(F)c1	.	.	.	.	.	.	/	/
CN(C)S(=O)(=O)c1cc(NC(=O)COC(=O)CC2Sc3ccccc3NC2=O)ccc1Cl (stereo unspecified)	.	.	.	.	.	.	/	/
CCN(CC)C(=O)c1cccc(-c2csc(C(C)(O)c3ccc(OC)cc3)n2)c1 (stereo unspecified)	.	.	.	.	.	.	/	/
CN(C)S(=O)(=O)c1cccc(C(=O)OCC(=O)c2c(N)n(C)c(=O)n(C)c2=O)c1	41	.	.	.	.	.	.	.
COc1ccc(C=NNC(=S)Nc2ccc(F)cc2)cc1OC	48	.	.	.	.	78	.	.
NC(=O)COC(=O)CCCSc1nc2ccccc2s1	57	54	.	.	.	.	76	.
Cc1nn(-c2ccccc2)c(Cl)c1CN(C(=O)CCl)c1cccc2ccccc12	62	77	.	.	95	.	73	106	Mdm2-MdmX confirm=103
COc1ccc(C(=O)c2c(C(F)(F)F)oc3c2C(=O)c2ccccc2C3=O)cc1	.	71	-83	88	99	.	/	/	Mdm2-MdmX confirm=97
CC(=O)Nc1cccc(-c2cnc(N)c(C(=O)c3cccnc3)n2)c1	41	82	.	75	71	.	/	/	Mdm2-MdmX confirm=102
O=C(O)c1ccccc1C(=O)NC1CCN(c2nccc(C(F)(F)F)n2)CC1	.	.	.	.	.	.	/	/
O=C(CN1CCCCC1)N=Nc1c(O)[nH]c2ccccc12	.	.	.	.	.	.	/	/
CCCCCn1c(N)c(-c2nc3ccccc3o2)c2c([N+](=O)[O-])nn(CC)c(=O)c21	.	.	.	.	.	.	/	/
CC(C)N(C(=O)CSc1nc2ccccc2n1-c1ccccc1)C(C)C	.	.	.	.	.	.	/	/
